Data published in PubChem BioAssay (NCATS).
Inconclusive results are not listed. Entries that show only a call come without a potency. Calls of active or inactive are those of the source. Unless noted, calls come from the whole dose curve; as a rule, active = well fitted curve in the direction sought with a large enough effect; inconclusive = small, poorly fitted or top-dose-only effect, or another doubt; inactive = no such curve, though single readings can be large; an effect the other way counts as inactive or inconclusive.

What was measured:
[1] = biological target: ATP-dependent 6-phosphofructokinase (Trypanosoma brucei brucei) (UniProt O15648); test: qHTS Validation Assay to Find Inhibitors of T. brucei phosphofructokinase (AID 485368); conditions: T. brucei PFK enzyme assay, qHTS 7-point titration; at 57.5 µM (top of the series)
How it was run: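 Activity was read as ADP production by luminescence (ADP-Glo) after 45 min at room temperature. The enzyme was 1.25nM PFK in 0.1M TEA pH 8.0 with 0.5 mM F6P, 0.1mM ATP and 5 mM MgCl2. Compounds were titrated up to 57 uM and % activity normalized to no-enzyme and full-enzyme controls.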

[2] = biological target: Cytochrome P450 2C19 (Homo sapiens) (UniProt P33261); test: qHTS Assay for Inhibitors and Substrates of Cytochrome P450 2C19 (AID 899); note: potency is the fitted concentration of half-maximal effect; nearly all actives have a fitted effect of over 60% in size
How it was run: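 Human CYP2C19 (5nM) with Luciferin-H EGE at 10uM (its KM) in 50mM KPO4 was preincubated with compound for 10 min at 37C. NADPH regeneration started a 60 min 37C reaction. Luciferin was read by luminescence, normalized to 57uM ketoconazole.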

[3] = qHTS profiling for inhibitors of Plasmodium falciparum (3D7) proliferation (AID 743322; call rule not given here;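 note: infected erythrocytes exposed to compound for 72 h before lysis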); conditions: P. falciparum 3D7 proliferation; at 28.7 µM (top of the series)
How it was run: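 Erythrocytes infected with P. falciparum (0.3% parasitemia, 2.5% hematocrit) incubated with compounds 72 h at 37 C, 5% CO2. Lysis with saponin/Triton buffer containing SYBR Green I, overnight at room temperature in the dark; DNA fluorescence (485/535 nm) normalised to 0.29 uM artemisinin and DMSO.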

[4] = qHTS profiling for inhibitors of Plasmodium falciparum (DD2) proliferation (AID 743323; call rule not given here); conditions: lower = more inhibition; at 28.7 µM (top of the series)
How it was run: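 P. falciparum Dd2-infected erythrocytes (0.3% parasitemia, 2.5% hematocrit) exposed 72 h at 37 C, 5% CO2. Lysis with SYBR Green, overnight at room temperature, fluorescence 485/535 nm; normalized to 0.29 uM artemisinin and DMSO.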

[5] = qHTS profiling for inhibitors of Plasmodium falciparum (HB3) proliferation (AID 743324); conditions: Plasmodium falciparum HB3 blood-stage proliferation; at 28.7 µM (top of the series)
How it was run: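 P. falciparum HB3 grown in erythrocytes (0.3% parasitemia, 2.5% hematocrit final) with compound for 72 h at 37 C, 5% CO2. Parasite DNA detected by SYBR Green after saponin/triton lysis overnight; normalized to 0.29 uM artemisinin and DMSO.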

[6] = biological target: Pyruvate kinase (Leishmania mexicana) (UniProt Q27686); test: qHTS Validation Assay for Inhibitors of Leishmania Mexicana Pyruvate Kinase (AID 945)
How it was run: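 Luminescent ATP detection (PKLight) after a 1 h room-temperature reaction of 0.2 nM LmPYK E451W mutant with 0.5 mM PEP and 0.1 mM ADP at pH 7.2. Activity is normalized to DMSO-only control wells.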

[7] = biological target: ATP-dependent DNA helicase Q1 (Homo sapiens) (UniProt P46063); test: qHTS Validation Assay for Inhibitors of RecQ-Like Dna Helicase 1 (RECQ1) (AID 2353); note: potency is the fitted concentration of half-maximal effect
How it was run: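 50 nM RECQ1T1 preincubated 15 min with compound in Tris pH 8.0 buffer with MgCl2, DTT, Tween-20 and 2.5 ug/ml poly(dI-dC); started with 200 nM TAMRA/BHQ-2 forked duplex and 2 mM ATP. Unwinding read as fluorescence (525/598 nm), two reads 2 h apart.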

[8] = Quantitative high throughput screen for delayed death inhibitors of the malarial parasite plastid, 48 hour incubation (AID 488752); note: potency is the fitted concentration of half-maximal effect; nearly all actives have a fitted effect of over 65% in size
How it was run: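 Erythrocytes infected with firefly luciferase-expressing P. falciparum (2% hematocrit, 0.1% parasitemia) cultured with compound for 48 h at 37 C, 5% CO2, in RPMI 1640/0.5% Albumax. Growth inhibition read as loss of luminescence.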

[9] = biological target: Peptidyl-prolyl cis-trans isomerase NIMA-interacting 1 (Homo sapiens) (UniProt Q13526); test: qHTS Validation Assay to Find Inhibitors of Pin1 (AID 504536; active = well fitted inhibition curve with a large enough effect in the polarisation, with a control signal flat, not every such curve was filed as active; the % refers to the polarisation; note: potency is the fitted concentration of half-maximal effect)
How it was run: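 Fluorescence polarization competition: compounds (titration) displace HiFluor-488-labeled Pin1-1b peptide from Pin1 (0.3 uM final) in pH 7.5 HEPES buffer with DTT, 10 min at room temperature; %Activity normalized to no-enzyme wells, curves fitted.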

[10] = biological target: Phosphoglycerate kinase, glycosomal (Trypanosoma brucei brucei) (UniProt P07378); test: qHTS Validation Assay to Find Inhibitors of Phosphoglycerate Kinase (AID 504547); note: potency is the fitted concentration of half-maximal effect
How it was run: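 Substrate/PGK mix plus compound; reaction started with GAPDH (100nM final) to form 1,3-BPG; 60 min RT; Kinase-Glo Plus 10 min; luminescence. TEA 100mM pH 7.6, MgCl2 5mM, Tween-20 0.01%.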

[11] = biological target: Hexokinase-4 (Homo sapiens) + Glucokinase regulatory protein (Homo sapiens) (UniProt P35557+Q14397); test: qHTS assay for inhibitors of recombinant human GCK-GKRP interaction: Diaphorase-coupled assay (AID 743205)
How it was run: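 A kinetic fluorescence read (Ex 525/Em 590 nm, every minute for 30 minutes) tracked resorufin from a G6PDH-diaphorase coupled GCK reaction. It contained 10 nM GST-GCK, 10 nM FLAG-GKRP, 5 mM glucose, 0.4 mM ATP in Hepes pH 7.6. Normalized to with/without-enzyme DMSO controls.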

[12] = HepG2 viability counterscreen (readout 2: ATP content) against the NCATS DSHEA and TCM libraries (AID 1794840);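 note: HepG2 cells exposed to substances for about 24 h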
How it was run: (§1)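 Readout 1: cellular protease activity, GF-AFC substrate (25 uM final, 30 min, fluorescence 380/510 nm). Readout 2: ATP content by CellTiter-Glo luminescence after 30 min at RT. Both follow ~24 h exposure of HepG2 cells (1,000/well) to substances.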

[13] = HepG2 viability counterscreen (readout 1: protease activity) against the NCATS DSHEA and TCM libraries (AID 1794841);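 note: cells exposed to compounds for about 24 h before the protease read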
How it was run: as §1

[14] = biological target: Cytochrome P450 2D6 (Homo sapiens) (UniProt P10635); test: qHTS for inhibitors of CYP2D6 against the NCATS DSHEA and TCM libraries (AID 1919972)
How it was run: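 Luminescent P450-Glo read-out of CYP2D6 turnover of a luciferin substrate after NADPH-driven reaction of 30-45 min at room temperature. Compounds were first preincubated 15 min with enzyme at titrated concentrations; quinidine was the intraplate control.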

[15] = KB-3-1 P-gp reporter qHTS against the NCATS DSHEA and TCM libraries (AID 1919975)
How it was run: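 Cell viability by CellTiter-Glo luminescence following ~72 h compound exposure (concentration-response). Uses parental, non-P-gp-overexpressing KB-3-1 line, 500 cells/well in DMEM/10% FBS, attached ~4 h before dosing.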

[16] = biological target: Cytochrome P450 1A2 (Homo sapiens) (UniProt P05177); test: qHTS for inhibitors of CYPIA2 against the NCATS DSHEA and TCM libraries (AID 1919976);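 note: light from luciferin formed by CYP1A2 from a pro-luciferin substrate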
How it was run: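 Human CYP1A2 with pro-luciferin substrate (typically 100 mM KPO4), 15 min preincubation with compound, then 1x NADPH regeneration for 30-45 min at room temperature in the dark. Luciferin quantified by luciferase luminescence; furafylline intraplate control.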

[17] = qHTS Counterscreen for compound interference against the NCATS DSHEA and TCM libraries (AID 1919978); conditions: firefly luciferase detection reagent interference, luminescence;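 note: compounds preincubated with 1 µM D-luciferin or buffer before detection reagent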
How it was run: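 With 1 uM D-luciferin or phosphate buffer only, compounds at final 19.5 nM–39.8 uM were incubated for 15 min at room temperature. Luciferase detection reagent was then added, and luminescence was measured after a further 30 min at room temperature.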

[18] = Dual reporter qHTS for agonist of Pregnane X Receptor (hPXR) against the NCATS DSHEA and TCM libraries: Fluorescence readout (AID 1920058)
How it was run: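 hPXR-Luc HepG2 cells, 2000/well in charcoal-stripped serum, attached 5 h, dosed for ~24 h at 37 °C. Fluorescence read is CellTiter-Fluor viability (Ex/Em 405/540 nm); rifampicin positive, tetraoctyl ammonium bromide (92 µM) cytotoxicity controls.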

[19] = biological target: Nuclear receptor subfamily 1 group I member 2 (Homo sapiens) (UniProt O75469); test: Dual reporter qHTS for agonist of Pregnane X Receptor (hPXR) against the NCATS DSHEA and TCM libraries: Luminescence readout (AID 1920059)
How it was run: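 hPXR-LucHepG2 cells in phenol red-free DMEM with 5% charcoal-stripped FBS, 2000 cells/well, attached 5 h, then exposed 24 h at 37C to compounds; rifampicin as positive agonist control (2.8 nM–92 uM). Luciferase luminescence read.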

[20] = biological target: Nuclear receptor subfamily 1 group I member 2 (Homo sapiens) (UniProt O75469); test: Dual reporter qHTS for antagonist of Pregnane X Receptor (hPXR) against the NCATS DSHEA and TCM libraries: Luminescence Readout (AID 1920060);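 note: HepG2 cells carrying hPXR luciferase reporter stimulated with rifampicin at 2 µM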
How it was run: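 hPXR-Luc HepG2 cells exposed 24 h at 37 C to compounds with 2 uM rifampicin in antagonist mode; luciferase luminescence measured by ONE-Glo, with CellTiter-Fluor viability read beforehand.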

Sequence of Nuclear receptor subfamily 1 group I member 2 (Homo sapiens) (O75469 whole entry, looked up): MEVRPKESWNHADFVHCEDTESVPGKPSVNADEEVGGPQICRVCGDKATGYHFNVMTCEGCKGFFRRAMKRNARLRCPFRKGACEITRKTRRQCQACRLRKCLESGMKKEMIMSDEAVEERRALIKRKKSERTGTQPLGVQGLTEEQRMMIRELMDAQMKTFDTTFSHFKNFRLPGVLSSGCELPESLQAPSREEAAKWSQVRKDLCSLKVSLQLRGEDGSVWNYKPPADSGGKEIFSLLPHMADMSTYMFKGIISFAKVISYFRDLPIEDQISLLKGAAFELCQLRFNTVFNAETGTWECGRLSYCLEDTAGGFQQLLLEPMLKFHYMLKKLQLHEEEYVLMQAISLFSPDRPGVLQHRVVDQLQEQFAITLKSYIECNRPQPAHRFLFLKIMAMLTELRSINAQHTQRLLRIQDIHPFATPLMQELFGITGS
Sequence of Cytochrome P450 1A2 (Homo sapiens) (P05177 whole entry, looked up): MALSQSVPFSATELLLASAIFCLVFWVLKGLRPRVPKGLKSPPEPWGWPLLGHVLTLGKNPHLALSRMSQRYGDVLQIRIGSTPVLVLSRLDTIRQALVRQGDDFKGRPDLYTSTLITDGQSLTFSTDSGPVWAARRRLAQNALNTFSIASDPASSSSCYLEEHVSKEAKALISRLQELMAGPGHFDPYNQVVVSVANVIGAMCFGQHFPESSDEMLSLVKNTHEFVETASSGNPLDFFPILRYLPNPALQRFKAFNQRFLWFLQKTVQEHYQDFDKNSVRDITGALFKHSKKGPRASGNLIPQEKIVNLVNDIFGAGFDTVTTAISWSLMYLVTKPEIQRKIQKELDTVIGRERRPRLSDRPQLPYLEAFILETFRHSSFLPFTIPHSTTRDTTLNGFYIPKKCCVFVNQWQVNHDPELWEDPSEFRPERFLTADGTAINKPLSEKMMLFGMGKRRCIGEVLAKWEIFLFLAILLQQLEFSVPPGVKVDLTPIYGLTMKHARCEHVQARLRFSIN
Sequence of Cytochrome P450 2C19 (Homo sapiens) (P33261 whole entry, looked up): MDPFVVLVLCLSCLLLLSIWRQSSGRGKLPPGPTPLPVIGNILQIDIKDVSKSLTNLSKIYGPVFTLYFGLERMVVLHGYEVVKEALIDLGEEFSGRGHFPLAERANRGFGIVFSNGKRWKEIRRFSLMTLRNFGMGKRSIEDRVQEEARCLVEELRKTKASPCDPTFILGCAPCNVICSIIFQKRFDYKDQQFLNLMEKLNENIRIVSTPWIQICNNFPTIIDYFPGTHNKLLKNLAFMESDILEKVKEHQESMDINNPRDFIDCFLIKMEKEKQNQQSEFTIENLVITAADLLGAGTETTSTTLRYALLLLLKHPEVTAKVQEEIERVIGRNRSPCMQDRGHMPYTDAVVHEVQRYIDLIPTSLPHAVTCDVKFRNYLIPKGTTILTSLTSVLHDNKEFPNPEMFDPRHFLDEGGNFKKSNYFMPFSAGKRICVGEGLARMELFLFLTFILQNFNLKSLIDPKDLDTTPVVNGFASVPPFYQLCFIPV
Sequence of ATP-dependent DNA helicase Q1 (Homo sapiens) (P46063 whole entry, looked up): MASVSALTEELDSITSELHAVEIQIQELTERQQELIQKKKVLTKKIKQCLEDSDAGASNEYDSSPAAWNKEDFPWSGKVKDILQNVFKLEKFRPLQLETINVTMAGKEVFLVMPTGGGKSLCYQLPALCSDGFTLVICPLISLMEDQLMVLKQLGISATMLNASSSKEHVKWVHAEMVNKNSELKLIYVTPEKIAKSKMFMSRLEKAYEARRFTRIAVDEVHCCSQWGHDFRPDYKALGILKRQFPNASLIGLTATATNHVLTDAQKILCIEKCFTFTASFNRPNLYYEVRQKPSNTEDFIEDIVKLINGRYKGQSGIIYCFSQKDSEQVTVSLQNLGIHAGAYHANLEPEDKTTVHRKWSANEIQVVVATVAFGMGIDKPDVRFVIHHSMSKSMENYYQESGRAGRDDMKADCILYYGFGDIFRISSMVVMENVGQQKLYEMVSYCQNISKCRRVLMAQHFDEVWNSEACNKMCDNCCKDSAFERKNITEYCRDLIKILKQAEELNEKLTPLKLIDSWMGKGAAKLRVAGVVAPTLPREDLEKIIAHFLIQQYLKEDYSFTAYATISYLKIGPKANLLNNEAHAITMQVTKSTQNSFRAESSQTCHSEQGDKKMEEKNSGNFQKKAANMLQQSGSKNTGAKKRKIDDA
Sequence of Peptidyl-prolyl cis-trans isomerase NIMA-interacting 1 (Homo sapiens) (Q13526 whole entry, looked up): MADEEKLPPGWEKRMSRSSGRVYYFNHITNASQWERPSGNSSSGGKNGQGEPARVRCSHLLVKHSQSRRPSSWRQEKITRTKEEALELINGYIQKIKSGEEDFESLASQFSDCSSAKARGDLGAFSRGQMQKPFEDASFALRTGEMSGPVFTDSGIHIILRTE
Sequence of Phosphoglycerate kinase, glycosomal (Trypanosoma brucei brucei) (P07378 whole entry, looked up): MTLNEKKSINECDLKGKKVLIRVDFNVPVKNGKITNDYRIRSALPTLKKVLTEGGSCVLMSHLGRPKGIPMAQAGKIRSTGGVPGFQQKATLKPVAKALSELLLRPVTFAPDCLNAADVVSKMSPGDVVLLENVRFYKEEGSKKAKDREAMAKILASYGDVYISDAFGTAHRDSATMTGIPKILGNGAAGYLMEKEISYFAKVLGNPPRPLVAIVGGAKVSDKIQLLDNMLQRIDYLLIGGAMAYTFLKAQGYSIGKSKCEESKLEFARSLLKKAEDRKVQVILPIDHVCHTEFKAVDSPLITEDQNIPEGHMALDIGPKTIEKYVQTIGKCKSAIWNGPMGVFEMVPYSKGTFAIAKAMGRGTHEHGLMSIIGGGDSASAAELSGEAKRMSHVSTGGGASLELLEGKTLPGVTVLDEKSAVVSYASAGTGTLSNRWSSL
Sequence of Pyruvate kinase (Leishmania mexicana) (Q27686 2-499 E452W): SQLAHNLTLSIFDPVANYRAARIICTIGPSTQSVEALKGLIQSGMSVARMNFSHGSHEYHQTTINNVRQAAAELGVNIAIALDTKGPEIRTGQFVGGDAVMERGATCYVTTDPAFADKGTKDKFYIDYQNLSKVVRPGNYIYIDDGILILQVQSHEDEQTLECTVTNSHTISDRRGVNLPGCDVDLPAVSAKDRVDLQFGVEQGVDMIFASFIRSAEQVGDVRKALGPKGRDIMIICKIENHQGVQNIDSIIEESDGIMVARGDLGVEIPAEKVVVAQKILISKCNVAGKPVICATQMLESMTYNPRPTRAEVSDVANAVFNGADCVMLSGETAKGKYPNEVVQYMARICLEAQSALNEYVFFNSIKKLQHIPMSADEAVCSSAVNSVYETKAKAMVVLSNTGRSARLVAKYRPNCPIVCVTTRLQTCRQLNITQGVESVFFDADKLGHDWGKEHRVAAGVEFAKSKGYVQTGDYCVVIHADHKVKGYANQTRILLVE
Sequence of ATP-dependent 6-phosphofructokinase (Trypanosoma brucei brucei) (O15648 whole entry, looked up): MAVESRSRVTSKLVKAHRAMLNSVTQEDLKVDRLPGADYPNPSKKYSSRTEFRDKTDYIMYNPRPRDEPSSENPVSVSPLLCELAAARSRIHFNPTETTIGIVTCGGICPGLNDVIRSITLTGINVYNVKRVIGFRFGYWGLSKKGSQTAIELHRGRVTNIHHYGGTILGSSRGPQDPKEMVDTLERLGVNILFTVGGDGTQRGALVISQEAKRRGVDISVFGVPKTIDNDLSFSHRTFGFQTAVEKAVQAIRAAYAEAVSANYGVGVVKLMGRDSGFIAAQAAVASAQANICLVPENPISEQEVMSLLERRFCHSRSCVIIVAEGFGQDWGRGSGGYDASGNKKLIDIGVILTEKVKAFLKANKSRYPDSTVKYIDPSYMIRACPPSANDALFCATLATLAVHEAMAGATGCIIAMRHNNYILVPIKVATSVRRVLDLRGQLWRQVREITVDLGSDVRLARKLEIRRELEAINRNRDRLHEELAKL
Sequence of Cytochrome P450 2D6 (Homo sapiens) (P10635 whole entry, looked up): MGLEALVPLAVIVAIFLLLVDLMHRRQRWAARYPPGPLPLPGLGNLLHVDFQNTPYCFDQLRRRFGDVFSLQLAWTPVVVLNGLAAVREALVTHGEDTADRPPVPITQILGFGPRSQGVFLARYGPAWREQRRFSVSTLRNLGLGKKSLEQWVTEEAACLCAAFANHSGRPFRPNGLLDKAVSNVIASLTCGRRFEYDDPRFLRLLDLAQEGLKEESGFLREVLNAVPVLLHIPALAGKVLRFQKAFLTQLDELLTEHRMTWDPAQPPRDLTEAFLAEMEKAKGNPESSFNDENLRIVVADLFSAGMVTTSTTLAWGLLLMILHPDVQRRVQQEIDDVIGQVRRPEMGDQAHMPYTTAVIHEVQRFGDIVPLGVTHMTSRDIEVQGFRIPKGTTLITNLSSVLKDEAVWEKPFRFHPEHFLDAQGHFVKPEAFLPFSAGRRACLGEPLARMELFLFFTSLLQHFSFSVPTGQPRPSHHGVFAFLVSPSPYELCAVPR

Q: For CN1C2CCC1CC(OC(=O)C(CO)c1ccccc1)C2 (stereo not given), which outcome [1] is on record?
A: Its outcome is “inactive”.

Q: With O=c1c(O)c(-c2cc(O)c(O)c(O)c2)oc2cc(O)cc(O)c12 as the molecule, how does the Potency [2] read?
A: Its Potency is 10000 nM (active).

Q: For O=C(O)c1ccccc1C(=O)Nc1ccc(-c2ccccc2)cc1, which remaining parasite growth % (stronger effect = lower value) [3] is on record?
A: The remaining parasite growth % (stronger effect = lower value) was 93.1%.

Q: What about the activity, percent of control [4] of the same molecule?
A: Its activity, percent of control is 92.6%.

Q: What about the remaining proliferation (% of control), lower = more inhibition [5] of the same molecule?
A: The remaining proliferation (% of control), lower = more inhibition was 75.7%.

Q: Which results are given for N#C/C(=C\c1ccc(O)c(O)c1)C(=O)NCCCNC(=O)/C(C#N)=C/c1ccc(O)c(O)c1?
A: outcome [6]: inactive; Potency [7]: 447 nM (active); Potency [8]: 10400 nM (active); Potency [9]: 849 nM (active); Potency [10]: 1900 nM (active); outcome [11]: inactive

Q: Which outcome [12] does the source give for C=C(C)[C@@H]1CC=C(C=O)CC1 here?
A: The outcome was “inactive”.

Q: What about the outcome [13] of the same molecule?
A: The outcome was “inactive”.

Q: What about the outcome [14] of the same molecule?
A: The outcome was “inactive”.

Q: What about the outcome [15] of the same molecule?
A: Its outcome is “inactive”.

Q: And the Potency [16]?
A: Its Potency is “inactive”.

Q: What about the max response [17] of the same molecule?
A: The max response was -1.03% (inactive).

Q: What about the outcome [18] of the same molecule?
A: The outcome was “inactive”.

Q: And the outcome [19]?
A: The outcome was “inactive”.

Q: And the outcome [20]?
A: Its outcome is “inactive”.
